# The entries come from a sample that favours hits as a whole.
# VCAM1 pot – enhances TNF alpha induced VCAM1 expression in HUVEC. HUVEC TNFa-stimulated VCAM-1 immunofluorescence, high-content imaging; scaled per plate to unstimulated/TNFa-only wells. activation, % at 2 µM. hit rate 0.19% among 93,000;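 active = activation above the screen mean plus 3 SD, with well images confirming the hit on visual review, cut at about 28% in these data, passing the limit was not always enough; inconclusive = activation above that limit but images do not confirm it; inactive = activation not above that limit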;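 also: signal is the number of cytoplasmic VCAM-1 stained grains per positive cell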
# VCAM1 pot conf – enhancers of VCAM1 induction in HUVEC – imaging, triplicate retest, confirmation | shares compounds with VCAM1 pot | HUVEC TNFa-stimulated VCAM-1 immunofluorescence imaging | AID 1034 | activation, % at 2 µM | 230 tested, under 10 active;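 active = activation above 30% in triplicate retests at 2 µM, then confirmed by visual review of the well images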;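 also: scaled per plate between unstimulated and TNFa-stimulated DMSO control wells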
# * marks the source's active call; other numbers are inactive results; u = inconclusive.
SMILES,VCAM1 pot,others
c1ccc(CSc2nnc(-c3ccncc3)o2)cc1,58*,VCAM1 pot conf=-13
CCC(=O)NC(Nc1cccc(C)n1)(C(F)(F)F)C(F)(F)F,6,
COc1ccc(S(=O)(=O)N2CCC(C(=O)Nc3ccc(OC)c(OC)c3)CC2)cc1C,14,
CSc1cc(C)n(-c2ccccc2)c(=S)c1C(C)=O,72*,VCAM1 pot conf=-16
CON1C(=O)CN(C(C)=O)C1c1ccc(Cl)cc1Cl (configuration not stated),-4,
COc1ccc(-c2cc(C(=O)Nc3cc(C)n(Cc4ccc(Cl)cc4)n3)no2)cc1OC,-52,
O=C1OC2CCC1(c1ccccc1)C2 (configuration not stated),-6,
O=c1[nH]nnc2sc3c(c12)CCCC3,-44,
O=C(N/N=C/C(Br)=C/c1ccccc1)c1n[nH]c2c1CCC2,-91,
CC1CC(C)CN(c2nc3c(c(=O)n(C)c(=O)n3C)n2C)C1 (configuration not stated),-1,
N#CC1=C(N)OC2=C(C(=O)CCC2)C1C1C=CCCC1 (configuration not stated),2,
O=C(Cn1nc(Cc2ccncc2)c2ccccc2c1=O)N1CCc2ccccc2C1,-3,
Cn1c(Cn2nnc3ccccc32)nnc1SCC(=O)c1ccc(F)cc1,-6,
COc1cc(NS(=O)(=O)c2ccc(NC(=O)COc3ccc(C)cc3)cc2)nc(OC)n1,-7,
CCOc1ccc(-c2nnn(CC(=O)c3ccc4c(c3)OCCO4)n2)cc1,84*,VCAM1 pot conf=-20
CCCC(C)C(=O)Nc1ccncc1 (configuration not stated),32,
CC(CO)Nc1nc(SCc2ccccc2)nc2sc3c(c12)CCC3 (configuration not stated),1,
COc1ccc2oc(=O)c(C(=O)n3ccc(C)n3)cc2c1,0,
CCCSc1nnc(C(C)C)n1N,-4,
CCOc1cc(C(=O)Nc2ccc(N3CCN(S(C)(=O)=O)CC3)cc2)cc(OCC)c1OCC,-9,
CCOC(=O)C1CCCN(Cc2sccc2C)C1 (configuration not stated),-7,
CCc1nc(SCC(=O)c2cccs2)c2oc3ccccc3c2n1,28*,VCAM1 pot conf=-14
COc1cccc(C2CC(c3c(-c4ccccc4)c4cc(Cl)ccc4[nH]c3=O)=NN2S(C)(=O)=O)c1OC (configuration not stated),4,
O=C(CN1C(=O)NC2(CCCCCCC2)C1=O)N1CCOCC1,-8,
O=C(Nc1ccc2nsnc2c1)NC1CCCCC1,57*,VCAM1 pot conf=-6
SMILES,VCAM1 pot,others
CCC(=O)Nc1cccc(C(=O)/C=C/c2cc(Br)ccc2OC)c1,-69,
Cc1ncoc1C(=O)Nc1nccs1,4,
CC(C)N(CCc1ccncc1)C(=O)Nc1ccc(Cl)c(Cl)c1,38*,VCAM1 pot conf=-3
CCC(C)N1CCCCC1C(=O)Nc1c(C)cc(C)cc1C (configuration not stated),17,
COc1cc2cc(C(=O)O)n(C)c2c(OC)c1OC,-1,
CCOc1ccccc1NC(=O)C1CC2CCCC(C1)C2=O (configuration not stated),-1,
COc1ccc(NC2CC(=O)NC2=O)cc1 (configuration not stated),-6,
CC(C)(C)OC(=O)N1CC(O)CC1C(=O)OCC(=O)c1ccccc1 (configuration not stated),21,
CCCN1CCN(S(=O)(=O)c2ccc(OC)c(Br)c2)CC1,0,
CC(C)(C)Nc1nc(NCc2cccnc2)nc(N2CCOCC2)n1,-14,
COc1cc(OC)cc(C(=O)N2CCN(C(=O)c3ccc(OC)c(OC)c3)CC2)c1,-2,
Cn1nc(C(F)(F)F)c(C(=O)Nc2ccc(F)cc2F)c1Sc1ccc(C(F)(F)F)cc1,6,
CCc1c(C)sc(NC(=O)CC#N)c1C#N,-17,
Nc1nonc1-n1nnc(C(=O)O)c1-c1cccs1,-18,
Cc1c(Cl)cccc1-n1ccnc1SCC(=O)O,-94,
Cc1c(NC(=O)c2cc3nc(-c4ccc(Br)cc4)cc(C(F)(F)F)n3n2)c(=O)n(-c2ccccc2)n1C,5,
COCCn1nnnc1CN(CCCN1CCOCC1)Cc1cc2c(C)ccc(C)c2[nH]c1=O,-4,
N#Cc1c(-n2cccc2)cccc1-n1cccc1,6,
COc1ccc2oc(=O)c(C(=O)N3CCN(c4ccccc4)CC3)cc2c1,83*,VCAM1 pot conf=-9
Cc1ccc2c(c1)-c1ccccc1S(=O)(=O)N2,32*,VCAM1 pot conf=-4
CC(C)C(=O)Nc1ccc(C(=O)NNC(=O)NC2CCCCC2)cc1,-36,
COc1ccc(NC(=O)c2ccc(CN3CCN(c4ccccc4)CC3)cc2)cc1OC,u,VCAM1 pot conf=-7
Cc1cc(C)c(-c2cc(NC(=O)CSc3n[nH]c(N)n3)n(-c3ccccc3)n2)cc1C,-1,
O=C(CSc1nnc(-c2cccs2)n1-c1ccccc1)N1CCc2ccccc21,16,
O=C1O/C(=C/C(=O)N2CCOCC2)c2ccccc21,12,
Clc1cccc(OCCn2cncn2)c1Cl,u,VCAM1 pot conf=-10
C=CCn1c(SCc2nc3ccccc3c(=O)[nH]2)nnc1-c1cc2cc(Cl)ccc2o1,1,
O=C(NCCCCNC(=O)c1cccnc1)c1cccnc1,u,VCAM1 pot conf=-12

# High-throughput results: PubChem BioAssay, Columbia University Molecular Screening Center
